High-throughput results deposited in PubChem by National Center for Advancing Translational Sciences (NCATS).
PI5P4Ka inh = PI5P4K alpha (human) kinase inhibition; P48426; PI5P4Kalpha enzyme, ADP-Glo luminescence, 60 min; stronger effect = lower value; max response, %; 1.2% of 330,000 active; AID 652105; active = max response of -50% or lower; inconclusive = between -30% and -50%; inactive = -30% or higher; note: value at the top dose of about 77 µM; % is set by controls: 0 for no effect and ±100 for the full control effect
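Human PI5P4Kalpha with substrate in 0.038 M HEPES pH 7.4, 0.28 mM EGTA, 0.1% CHAPS, 5% DMSO; reaction started with 5 microM ATP (final), 60 min at room temperature. ADP formed read by ADP-Glo luminescence.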
JMJD2A Tudor inh = inhibitors of human JMJD2A Tudor domain | AlphaScreen JMJD2A-Tudor / H3K4me3 peptide binding | Potency, µM (series often up to 114 µM), without a hit: at the highest dose activity change, negative = inhibition, most hits filed as inhibitors | 4.4% of 390,000 active; note: potency is the fitted concentration of half-maximal effect; % is set by controls: 0 for no effect and ±100 for the full control effect; nearly all actives have a fitted effect of over 50% in size
PLK1 PBD inh = PLK1 (human) polo-box domain binding inhibition. P53350. Plk1 PBD binding of FITC phosphopeptide, fluorescence polarization. Potency, µM, inactives show max response, negative = inhibition, most hits filed as inhibitors. 2.8% of 360,000 active. AID 720504; note: potency is the fitted concentration of half-maximal effect; series mostly up to about 57 µM; % is set by controls: 0 for no effect and ±100 for the full control effect; nearly all actives have a fitted effect of over 65% in size
HP1b chromo inh = blocks HP1-beta chromodomain binding to methylated histone tails. AID 540317. Potency, µM (top dose mostly 114 µM), for inactives: at the top dose activity change, negative = inhibition, usual class: inhibitors. 0.56% of 390,000 active. AlphaScreen HP1-beta / biotin-H3K9me3 peptide binding. P83916; note: potency is the fitted concentration of half-maximal effect; nearly all actives have a fitted effect of over 70% in size
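HP1-beta protein (50 nM final) preincubated 30 min at room temperature with biotinylated H3(1-18)K9me3 peptide (50 nM) in PBS pH 7.4, 0.01% Tween-20, then compound added for 30 min. AlphaScreen streptavidin donor/nickel chelate acceptor beads (10 ug/mL final), 30 min dark, luminescence read.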
BAZ2B block = BAZ2B (human) inhibition | Q9UIF8 | AlphaScreen BAZ2B-H3K14Ac peptide displacement | Potency, µM (titrated, usually from 114 µM), without a hit: at the top dose activity change, negative = inhibition, actives largely listed as inhibitors | AID 504333 | 4.4% of 360,000 active; note: potency is the fitted concentration of half-maximal effect; % is set by controls: 0 for no effect and ±100 for the full control effect; nearly all actives have a fitted effect of over 60% in size
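AlphaScreen displacement: compounds (up to 110uM) incubated 30 min at room temperature with a preformed 50 nM BAZ2B/50 nM biotinylated H3K14Ac peptide complex in PBS pH 7.4 with Tween-20. Donor and acceptor beads at 10 ug/mL final added, 20 min light-protected before reading.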
G9a block = inhibitors of human histone lysine methyltransferase G9a | Q96KQ7 | G9a H3K9 monomethylation, AlphaScreen, 2 h | Potency, µM (titrated, usually from 102 µM), for the others: top-dose activity, negative = inhibition, actives largely listed as inhibitors | 8.8% of 350,000 active | AID 504332; note: potency is the fitted concentration of half-maximal effect; % is set by controls: 0 for no effect and ±100 for the full control effect; nearly all actives have a fitted effect of over 75% in size
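Chemiluminescent proximity detection of H3K9 monomethylation, read after 10 min bead incubation in the dark. Reaction: 20 nM G9a, 500 nM biotin-H3K9 peptide, 20 uM SAM cofactor, 2 h, room temperature, following 15 min enzyme-compound preincubation.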
* = called active by the depositor; ? = inconclusive; nt = no result shown; [ ] = remark or other dose. Sampled rows, rich in hits. Any-hit rate of the full collection: about 12%. Unless noted, calls come from the whole dose curve; as a rule, active = well fitted curve in the direction sought with a large enough effect; inconclusive = small, poorly fitted or top-dose-only effect, or another doubt; inactive = no such curve, though single readings can be large; an effect the other way counts as inactive or inconclusive.

SMILES | PI5P4Ka inh | JMJD2A Tudor inh | PLK1 PBD inh | HP1b chromo inh | BAZ2B block | G9a block
Cc1ccc(NC(=O)c2sccc2SCc2cccc(C(F)(F)F)c2)cc1 | nt | 52% | -10% | 144% | 52% | 25µM*
CCc1c(C)nc(N2CCOCC2)[nH]c1=O | -3 | -11% | -2% | 3% | -7% | -2%[59 µM]
FC(F)(F)c1cnc2c(c1)[nH]c(=S)n2-c1ccc(Cl)cc1 | -16 | -10% | -4% | 54% | -1% | 4%[0.501 µM]
CCOC(=O)C1(Cc2cccc(Cl)c2)CCCN(C(=O)c2ccoc2C)C1 (stereo unspecified) | -1 | -23% | -23% | 7% | -17% | nt
S=C(c1cn(CCOc2ccccc2)c2ccccc12)N1CCCC1 | -3 | -27% | ? | -9% | -35% | 35µM*
CC(C)C[C@@H](CNCC(=O)[C@H](Cc1c[nH]c2ccccc12)NC(=O)c1[nH]cnc1C(=O)N[C@@H](C)CN)NC(=O)c1nc[nH]c1C(=O)N[C@@H](C)C(=O)O | -23 | 50µM* | -18% | 27% | nt | nt
CC(C)n1c(SCC(=O)Nc2nncs2)nnc1C1CC1 | -2 | -20% | -18% | 27% | -10% | 29%
COc1cccc(NC(=O)CN(C)C(=O)c2ccc(Cl)c(S(=O)(=O)N3CCCCCC3)c2)c1 | 3 | -22% | -14% | -1% | 10% | 71µM*
Cc1ccc(-c2cn3c(n2)sc2cc(C(=O)NC4CCCCCC4)ccc23)cc1 | nt | -35% | nt | -4% | ? | -36%[59 µM]
COc1ccc(CNC(=O)COC(=O)c2cncc(Br)c2)cc1 | 3 | -14% | -18% | 29% | -17% | 40µM*
O=C(c1ccc(S(=O)(=O)N2CCC(c3nc4ccccc4s3)CC2)cc1)N1CCCCC1 | nt | -18% | -3% | 22% | nt | nt
CNCC(O)c1cccc(O)c1 (stereo unspecified) | nt | nt | nt | nt | nt | -32%[2.33 µM]
c1ccc(Cc2nn3c(COc4ccccc4)nnc3s2)cc1 | nt | ? | 4.2µM* | ? | -28% | 5µM*
COc1cc(OC)c(C2CC(=O)N3CN(c4ccccc4)CSC3=C2C#N)cc1OC (stereo unspecified) | nt | 5.6µM* | 27µM* | ? | 25µM* | 3.2µM*
CCc1ccc(N=C2NC(=O)/C(=C/c3cc(Br)c(OCC(=O)O)c(OC)c3)S2)cc1 | -97* | 50µM* | 30µM* | ? | 50µM* | 50µM*
CC(CCc1ccccc1)NC(=O)CCC(=O)N1CCC(C(=O)O)CC1 (stereo unspecified) | -2 | -6% | -9% | 34% | 7% | -4%[0.501 µM]
C[C@H]1CN([C@@H](C)CO)C(=O)CCCn2nncc2CO[C@@H]1CN(C)C(=O)Nc1ccc2c(c1)OCO2 | 5 | nt | 5.3µM* | nt | nt | nt
OCC1(Cc2ccccc2)CCN(Cc2ccc(-c3ccco3)cc2)CC1 | -2 | -35% | -22% | -20% | -35% | ?
CCN(CC)c1ccc(/C=N/N(c2ccccc2)c2ccccc2)c(O)c1 | 2 | 8.9µM* | -12% | ? | 10µM* | ?
COc1cccc(/C=N/n2c(N)nc3ccccc32)c1OC | nt | -16% | -5% | 9% | -13% | -25%[12.7 µM]
COc1ccc(-n2c(Cc3cccn3C)nnc2SCC(=O)Nc2ccccc2)cc1 | -2 | ? | ? | -18% | ? | 28µM*
N#C/C(=C\C1=C(N2CCOCC2)C(=C/c2cccc([N+](=O)[O-])c2)/CC1)C(=O)Nc1ccccc1F | -2 | -33% | -2% | ? | 1.3µM* | 2.5µM*
O=C(O)C(Cc1c[nH]c2ccccc12)NS(=O)(=O)c1cccc(Cl)c1Cl (stereo unspecified) | 1 | -11% | -14% | 16% | 89µM* | -18%
C=CCC1(O)CC(c2ccco2)NC(c2ccco2)C1CCC (stereo unspecified) | nt | 4.5µM* | -2% | ? | 50µM* | 32µM*
CCCn1cc(S(=O)(=O)c2cccc(Cl)c2)c(=O)c2cc(F)c(N3CCOCC3)cc21 | nt | 6% | nt | 47% | -1% | 0%[59 µM]
SMILES | PI5P4Ka inh | JMJD2A Tudor inh | PLK1 PBD inh | HP1b chromo inh | BAZ2B block | G9a block
COc1ccc(C2C(=O)N(C3CCCCC3)CC(=O)N2CCc2ccc(C)cc2)cc1OC (stereo unspecified) | nt | -35% | nt | 32% | -13% | -18%[59 µM]
CC(=O)c1cccc(NC(=S)N2CCN(S(=O)(=O)c3ccccc3)CC2)c1 | -12 | -15% | ? | ? | -20% | 45µM*
CCc1ccc(C2=C(C)C(N3CCC(C(=O)NCCc4ccco4)CC3)=NS2(=O)=O)cc1 | nt | -13% | nt | 7% | -11% | 0%[59 µM]
CN(C)/C=N/c1nc(Sc2ccc(C(F)(F)F)cc2[N+](=O)[O-])n[nH]1 | 11 | -10% | -5% | 11% | -2% | -1%
O=C(NCc1n[nH]c(=S)n1-c1ccc(Cl)c(Cl)c1)c1ccco1 | -5 | 50µM* | -19% | 18% | -8% | 8%[12.7 µM]
CCc1noc(C)c1C(=O)Nc1nc2ccc(F)cc2s1 | -2 | -21% | -6% | 23% | 5% | 16µM*
